In ChEMBL document CHEMBL3988442, “University of Dundee, Small-Polar-MMV Screening Library” (2021):
Among all 48,000 compounds or so, about 13,000 (27%) showed an effect of 50% or more. Some of the results follow.

test system: Wolbachia pipientis; assay: Anti-Wolbachia Cell-Based Screen; type: functional; set-up: scale not given: in the data most compounds retested in dose-response had high values; conditions: 5 µM

Row | SMILES | Percent Effect [%]
1 | CCC(=O)N1CCC2(COCc3c(C)nc(NCc4ccco4)nc32)C1 (stereo not given) | 0.949
2 | CC(=O)N1CCCC2(CN(Cc3ccc(F)cc3)CCO2)C1.O=C(O)C(F)(F)F (stereo not given) | -7.517
3 | O=C(c1cccnc1)N1CCN(c2ccnc3ccsc23)CC1 | -5.057
4 | O=C(NCc1cccnc1-n1cncn1)c1cc(Cl)ccn1 | 106.2
5 | CC(C)N1C[C@H](NC(=O)c2coc(COc3cccc(F)c3)n2)[C@@H](O)C1 | 0.03825
6 | CC(C)(C)[S+]([O-])CCNC(=O)c1csc(NC2CC2)n1 (stereo not given) | 7.627
7 | Cc1cc(F)c2c(c1)CCCN2Cc1nc2c(cnn2C)c(=O)[nH]1 | -12.02
8 | Cc1cc(C2CCCN2C(=O)NCc2cccc(F)c2)on1 (stereo not given) | -2.715
9 | COc1ccc(-c2ccccc2CCN)c(OC)c1OC | -10.47
10 | Fc1cccnc1OC[C@@]12CCO[C@@H]1CCN(CC1CCOCC1)C2.O=C(O)C(F)(F)F.O=C(O)C(F)(F)F | 11.98
11 | O=C(CCCc1ccccn1)NCC(O)c1c(F)cccc1F (stereo not given) | 14.04
12 | O=C(c1ccsc1)N1CCC2(CCN2Cc2ccc(F)cc2)C1 (stereo not given) | -0.5147
13 | O=C(c1ccncc1)N1Cc2ccccc2OC2(CCOCC2)C1 | -8.514
14 | CN(Cc1nnc(-c2ccco2)o1)Cc1nc2c(s1)CCCC2 | -12.52
15 | CNC(=O)[C@@H]1C[C@H](N)CN1S(=O)(=O)c1cc(Cl)cc(Cl)c1O | -28.57
16 | COCCN1CCC(NC(=O)NCC2(c3cccc(F)c3)CC2)C1 (stereo not given) | 7.702
17 | Cc1ccc(N2CC[C@@H]3[C@@H]2CCN3C(=O)c2cscn2)nn1.O=C(O)C(F)(F)F | -4.198
18 | COc1ncccc1C(=O)N1CCC(c2nnc(C3CC3)o2)CC1 | 16.61
19 | CC(=O)Nc1ccsc1C(=O)N1CC[C@@H]2CC[C@H](C1)N2C | -9.655
20 | CN(C)c1cccc(C2CCCN2S(N)(=O)=O)c1 (stereo not given) | -8.581
21 | CC(OCC1CC1)C(=O)Nc1nccn1Cc1ccccc1 (stereo not given) | -19.61
22 | CC(C)n1cnnc1CN(C)Cc1cnc(-c2cccs2)nc1 | 3.781
23 | COc1ccccc1-c1cc(NC(=O)CCC2CCCO2)[nH]n1 (stereo not given) | 4.714
24 | O=C(O)C(F)(F)F.O=C1CCC2(CCCN(C(=O)c3ccccn3)CC2)N1 (stereo not given) | -22.06
25 | Cc1nnc(SCCC(=O)N(C)Cc2ccc(F)cc2F)[nH]1 | 2.141
26 | CC(C)(C)CNS(=O)(=O)C1CS(=O)(=O)c2ccccc21 (stereo not given) | -2.538
27 | O=C(N[C@@H]1CC[C@@H](n2ccnc2)[C@@H]1O)c1cc2c(s1)CCC2 | 100.6
28 | Cc1nn(CCC(=O)N2CCN(Cc3cnn(C)c3C)CC2)c(C)c1Br | 118.1
29 | O=C(c1ccc[nH]1)N1CCc2c(cccc2S(=O)(=O)N2CCOCC2)C1 | 94.62
30 | Cn1c(N)nnc1SCc1cc(Br)ccc1Cl | -1.725
